Laboratory results: the supplement of paper PMC13380429

Assays:
[1] = system: Vero E6 infected with SARS-CoV-2; assay: morphology score (similarity to uninfected cells); higher = more like uninfected cells; conditions: 24 h
[2] = system: Vero E6 infected with SARS-CoV-2; assay: SARS-CoV-2 infection rate relative to infected DMSO; higher = more infection, active = 60 or less; conditions: 24 h

| SMILES | morphology score [1] | SARS-CoV-2 infection rate [2] |
| --- | --- | --- |
| O=c1ccc2ccc(O)c(O)c2o1 [daphnetin] (10 µM) | 0.0316 | 110% (inactive) |
| O=c1ncn2nc(Sc3ccc(F)cc3F)ccc2c1-c1c(Cl)cccc1Cl (10 µM) | -0.049 | 108% (inactive) |
| O=C(Nc1ccccc1)OCC(CN1CCCCC1)OC(=O)Nc1ccccc1 (stereo not drawn) [diperodon] (10 µM) | -0.0894 | 108% (inactive) |
| CCCNC(C)(C)COC(=O)c1ccccc1 [meprylcaine] (10 µM) | 0.0721 | 102% (inactive) |
| Nc1cc(F)ccc1NC(=O)/C=C/c1cnn(C/C=C/c2ccccc2)c1 (0.833333 µM) | -0.0979 | 109% (inactive) |
| CN1C(=O)C[C@@H](C(=O)N[C@@H](Cc2c[nH]cn2)C(=O)N2CCC[C@H]2C(N)=O)NC1=O [taltirelin] (10 µM) | 0.0707 | 87% (inactive) |
| Oc1cc(O)c2c(c1)O[C@H](c1ccc(O)c(O)c1)[C@@H](O)C2 [cianidanol] (10 µM) | -0.0417 | 110% (inactive) |
| CCCCCCCCCCCCCCCC[n+]1ccn(Cc2ccccc2)c1C (0.833333 µM) | 0.0516 | 104% (inactive) |
| CCc1cc(Cl)c(OC)c(C(=O)NC[C@@H]2CCCN2CC)c1O [eticlopride] (10 µM) | 0.426 | 63.5% (inactive) |
| Cc1cc(-c2ccc(/N=N/c3ccc4c(S(=O)(=O)O)cc(S(=O)(=O)O)c(N)c4c3O)c(C)c2)ccc1/N=N/c1ccc2c(S(=O)(=O)O)cc(S(=O)(=O)O)c(N)c2c1O [evans-blue] (0.833333 µM) | -0.0473 | 110% (inactive) |
| c1ccc(C(NCc2cccnc2)(c2ccccc2)c2ccccc2)cc1 (10 µM) | -0.069 | 104% (inactive) |
| OC1(c2ccc(Cl)c(C(F)(F)F)c2)CCN(CCCC(c2ccc(F)cc2)c2ccc(F)cc2)CC1 [penfluridol] (0.833333 µM) | 0.173 | 79% (inactive) |
| CCOC(=O)[C@H]1O[C@@H]1C(=O)N[C@@H](CC(C)C)C(=O)NCCC(C)C [aloxistatin] (10 µM) | 0.331 | 90% (inactive) |
| CC1(C)O[C@@H]2C[C@H]3[C@@H]4C[C@H](F)C5=CC(=O)C=C[C@]5(C)[C@H]4[C@@H](O)C[C@]3(C)[C@]2(C(=O)CO)O1 [flunisolide] (10 µM) | 0.103 | 109% (inactive) |
| CCN1C[C@]2(OC(=O)c3ccccc3NC(C)=O)CC[C@H](OC)[C@@]34[C@@H]2C[C@@H]([C@@H]13)[C@@]1(O)C[C@H](OC)[C@H]2C[C@@H]4[C@]1(O)[C@H]2OC [lappaconite] (10 µM) | 0.0794 | 118% (inactive) |
| C[N+]1(C)[C@@H]2CC[C@H]1C[C@@H](OC(=O)C(O)c1ccccc1)C2 (stereo partly drawn) [homatropine-methylbromide] (10 µM) | -0.0363 | 104% (inactive) |
| CC(C)c1ccc2c(c1)CC[C@H]1[C@](C)(CN)CCC[C@]21C [lylamine] (0.833333 µM) | -0.00872 | 106% (inactive) |
| Cn1cc(-c2ccc(S(=O)(=O)n3ccc(/C=C/C(=O)Nc4ccccc4N)c3)cc2)cn1 (10 µM) | -0.0742 | 105% (inactive) |
| N#CN=C(NCCCCCCOc1ccc(Cl)cc1)Nc1ccncc1 (10 µM) | -0.0862 | 96.5% (inactive) |
| O=C1c2c(O)cc(O)cc2O[C@H](c2cc(O)c(O)c(O)c2)[C@H]1O [dihydromyricetin] (10 µM) | -0.0984 | 108% (inactive) |

| SMILES | morphology score [1] | SARS-CoV-2 infection rate [2] |
| --- | --- | --- |
| C[C@]12CC[C@H]3[C@@H](CC[C@@]45O[C@@H]4C(O)=C(C#N)C[C@]35C)[C@@H]1CC[C@@H]2O [trilostane] (10 µM) | -0.0579 | 104% (inactive) |
| Cn1cc(-c2cnc3ccc4ccc(CS(=O)(=O)NCc5ccccn5)cc4c(=O)c3c2)cn1 (10 µM) | 0.0342 | 106% (inactive) |
| CC(CCc1ccc(O)cc1)NCC(O)c1ccc(O)cc1 (stereo not drawn) [ractopamine] (10 µM) | -0.0659 | 111% (inactive) |
| COc1ccc(C(=O)Nc2c(Cl)cncc2Cl)cc1OC1CCCC1 [piclamilast] (10 µM) | 0.363 | 107% (inactive) |
| O=C(NCCCN1CCC2(CC1)OCc1ccccc12)[C@H]1CCCN1Cc1ccccc1 (10 µM) | 0.505 | 63.5% (inactive) |
| Clc1cccc(-n2nnnc2NCc2ccccc2Oc2ccccn2)c1Cl (10 µM) | -0.0586 | 110% (inactive) |
| O=C(CCCN1CC=C(n2c(=O)[nH]c3ccccc32)CC1)c1ccc(F)cc1 [droperidol] (10 µM) | 0.0599 | 112% (inactive) |
| O=C(O)c1ccccc1S [o-mercapto-benzoic-acid] (10 µM) | 0.201 | 101% (inactive) |
| CN(C)Cc1c(C(=O)NCCOc2ccc(C(=O)NO)cc2)oc2ccccc12 (10 µM) | -0.197 | 96.5% (inactive) |
| OCc1cc(C(O)CNCCCCCCOCCCCc2ccccc2)ccc1O (stereo not drawn) [salmeterol] (10 µM) | 0.465 | 54.5% (active) |
| O=C1c2ccccc2-c2c(NCCc3ccccc3)c(=O)[nH]c3cccc1c23 (10 µM) | -0.00844 | 112% (inactive) |
| CC(C)[C@H](C(=O)Nc1ccc(C(=O)NO)cc1)c1ccccc1 (10 µM) | 0.0602 | 104% (inactive) |
| Clc1ccc(COC(Cn2ccnc2)c2ccc(Cl)cc2Cl)cc1 (stereo not drawn) [econazole] (10 µM) | -0.225 | 101% (inactive) |
| CCn1cc(C(=O)O)c(=O)c2cc(F)c(N3CCN(C)CC3)cc21 [pefloxacin] (10 µM) | 0.158 | 91.5% (inactive) |
| C=C[C@H]1CN2CC[C@H]1CC2C(OC(=O)OCC)c1ccnc2ccc(OC)cc12 (stereo in doubt) [quinine-ethyl-carbonate] (10 µM) | 0.215 | 99% (inactive) |
| CC(C)c1cc(C(=O)N2Cc3ccc(CN4CCN(C)CC4)cc3C2)c(O)cc1O (10 µM) | 0.185 | 118% (inactive) |
| O=C(/C=C/c1cccc(F)c1)NC1CC1 [cinflumide] (10 µM) | -0.00378 | 110% (inactive) |
| Cc1c(C)c2c(c(C)c1O)CCC(C)(C(=O)O)O2 (stereo not drawn) [trolox] (0.833333 µM) | 0.0965 | 98.5% (inactive) |
| CC(C)(Sc1cc(C(C)(C)C)c(O)c(C(C)(C)C)c1)Sc1cc(C(C)(C)C)c(O)c(C(C)(C)C)c1 [probucol] (10 µM) | 0.0913 | 100% (inactive) |
| C[C@@H]1CN(Cc2ccc(F)cc2)CCN1C(=O)COc1ccc(Cl)cc1NC(N)=O (10 µM) | -0.0461 | 112% (inactive) |

| SMILES | morphology score [1] | SARS-CoV-2 infection rate [2] |
| --- | --- | --- |
| Cc1cc(CC(C)CC(C)(C)C)n(O)c(=O)c1 (stereo not drawn) [piroctone-olamine] (10 µM) | 0.406 | 88% (inactive) |
| COc1ccc(S(=O)(=O)N2c3ccc(Cl)cc3[C@](O)(c3ccccc3Cl)[C@@H]2C(=O)N2CCC[C@H]2C(N)=O)cc1OC [relcovaptan] (10 µM) | -0.0372 | 106% (inactive) |
| CCC1=C[C@@H]2CN(C1)Cc1c([nH]c3ccccc13)[C@@](C(=O)OC)(c1cc3c(cc1OC)N(C)[C@H]1[C@@](O)(C(=O)OC)[C@H](OC(C)=O)[C@]4(CC)C=CCN5CC[C@]31[C@@H]54)C2 [vinorelbine] (10 µM) | -0.193 | 115% (inactive) |
| C=CC(=O)Nc1ccc2ncnc(Nc3cccc(Br)c3)c2c1 (0.833333 µM) | 0.0618 | 90% (inactive) |
| COC[C@H](C)Oc1cc(O[C@@H](C)Cc2ccccc2)cc(C(=O)Nc2ccc(C(=O)O)cn2)c1 (10 µM) | -0.163 | 100% (inactive) |
| COc1c(OCCCN2CCOCC2)ccc2c1N=C(NC(=O)c1cnc(N)nc1)N1CCN=C21 [copanlisib] (0.833333 µM) | -0.0397 | 34% (active) |
| O=C1S/C(=C\c2ccc(OCc3cccc(B(O)O)c3)cc2)C(=O)N1Cc1ccc(F)cc1 (10 µM) | 0.0573 | 104% (inactive) |
| c1ccc2c(c1)OC[C@H](CNCCCOc1ccc3c(c1)OCO3)O2 [osemozotan] (10 µM) | 0.0986 | 106% (inactive) |
| Cc1ccc(/C=C2/C(=O)C3(C)CCC2C3(C)C)cc1 (stereo not drawn) [3-(4-methylbenzylidene)camphor] (10 µM) | -0.0397 | 114% (inactive) |
| O=[N+]([O-])/N=C1\NCCN1Cc1ccc(Cl)nc1 [imidacloprid] (10 µM) | 0.114 | 98.5% (inactive) |
| Cc1ccc(C23CNCC2C3)cc1 (stereo not drawn) [bicifadine] (10 µM) | 0.0287 | 107% (inactive) |
| Cc1ccc2c(c1)[C@H]1CN(C)CC[C@H]1N2 [stobadine] (10 µM) | 0.0748 | 98% (inactive) |
| O=C(N[C@H]1CN2CCC1CC2)c1cc2cccc(Cl)c2s1 (10 µM) | 0.352 | 86.5% (inactive) |
| Nc1nc(CC(=O)Nc2ccc(CCNC[C@H](O)c3ccccc3)cc2)cs1 [mirabegron] (10 µM) | -0.0704 | 102% (inactive) |
| CN1CCC(=C2c3ccccc3C=Cc3ccccc32)CC1 [cyproheptadine] (0.833333 µM) | 0.0226 | 102% (inactive) |
| COc1ccc(CNC(=O)c2cc(-c3cncc(C)c3)ncc2-c2nccs2)nc1OC (10 µM) | -0.0112 | 100% (inactive) |
| c1ccc2c(Cc3c[nH]c4ccccc34)c[nH]c2c1 [3,3'-diindolylmethane] (10 µM) | 0.0838 | 113% (inactive) |
| Cc1nc(=O)c2cc(CN(C)c3ccc(C(=O)N[C@@H](CCC(=O)O)C(=O)O)s3)ccc2[nH]1 [raltitrexed] (0.833333 µM) | -0.207 | 104% (inactive) |
| COc1ccc(C2CC(c3ccccc3)=NN2c2ccc(S(N)(=O)=O)cc2)cc1 (stereo not drawn) (10 µM) | 0.152 | 87% (inactive) |
